Hit rate of the full screen: of about 39,000 compounds, about 1,500 (3.8%) were called active. The entries come from a sample that favours actives as a whole.
tested on: HSkMC (human skeletal muscle cells); assay: cytotoxicity call (relative viability < 0.9); conditions: 10 µM

SMILES | cytotoxicity call
COc1ccc(S(=O)(=O)N2CC(NC(=O)Cn3ccc(=O)n(C)c3=O)C2)cc1 | inactive
COC(=O)C=CC(=O)OC | inactive
O=C(C[C@H]1CC[C@H]2[C@@H](COC[C@H](O)CN2C(=O)c2cnccn2)O1)NCc1ccc(Oc2ccccc2)cc1 | inactive
Cc1ccc(S(=O)(=O)N(C)C[C@H]2OCCCC[C@H](C)Oc3ccc(NC(=O)Nc4ccc(C(F)(F)F)cc4)cc3C(=O)N([C@H](C)CO)C[C@H]2C)cc1 | inactive
C[C@H](CO)N1C[C@H](C)[C@H](CN(C)C(=O)Nc2cccc3ccccc23)Oc2c(NC(=O)Nc3ccc(C(F)(F)F)cc3)cccc2C1=O | inactive
Cc1noc(C)c1S(=O)(=O)Nc1ccc2c(c1)C(=O)N([C@@H](C)CO)C[C@H](C)[C@@H](CN(C)Cc1ccc(Oc3ccccc3)cc1)O2 | inactive
C[C@H](CO)N1C[C@H](C)[C@@H](CN(C)Cc2ccc3c(c2)OCO3)OCCCC[C@H](C)Oc2ccc(NC(=O)Nc3ccc(C(F)(F)F)cc3)cc2C1=O | active
COCCNC(=O)C[C@H]1CC[C@H]2[C@@H](COc3ccc(NC(=O)Nc4cccc(F)c4)cc3C(=O)N2C)O1 | inactive
COc1ccc(S(=O)(=O)Nc2ccc3c(c2)C(=O)N([C@H](C)CO)C[C@@H](C)[C@H](CN(C)Cc2ccc(Cl)c(Cl)c2)O3)cc1 | active
COCC(=O)N1C[C@H](C)[C@@H](OC)CN(C)C(=O)c2cc(NC(=O)Nc3cccc(F)c3)ccc2OC[C@@H]1C | inactive
COCC#Cc1ccc([C@@H]2[C@H]3CN(C(=O)CN4CCOCC4)CC(=O)N3[C@H]2CO)cc1 | inactive
Cc1noc(C)c1S(=O)(=O)N(C)C[C@@H]1Oc2c(NC(=O)c3cnccn3)cccc2C(=O)N([C@H](C)CO)C[C@@H]1C | inactive
CN1CCN(C(=O)[C@H]2[C@H](CO)[C@H]3Cn4c(ccc(C5=CCCC5)c4=O)[C@@H]2N3S(C)(=O)=O)CC1 | inactive
NCc1cn(-c2ccccc2)nc1C12CC3CC(CC(C3)C1)C2 | active
C[C@H]1CCCCO[C@H](CN(C)Cc2ccc(Cl)c(Cl)c2)[C@@H](C)CN([C@@H](C)CO)C(=O)c2cc(NS(=O)(=O)c3ccc(F)cc3)ccc2O1 | active
CC1(C)C=Cc2c(nc3ccccc3c2NCc2ccccc2)C1 | inactive
C[C@H](CO)N1C[C@H](C)[C@@H](CN(C)Cc2ccc(C(F)(F)F)cc2)OCCCC[C@H](C)Oc2ccc(NC(=O)Nc3ccc(C(F)(F)F)cc3)cc2C1=O | inactive
C[C@H]1CN([C@@H](C)CO)C(=O)c2cc(C#Cc3ccccn3)cnc2O[C@@H]1CN(C)C(=O)c1cnccn1 | inactive
CCc1nc2ccc(C(=O)NCc3ccc4c(c3)OCO4)cn2c1N(CC)Cc1cccc(Br)c1 | inactive
CCN1C(C)(C)CC(Oc2ccc(C(=O)Nc3ccc(NC(=O)Nc4cc(C(C)(C)C)on4)cc3)nc2)CC1(C)C | active
C[C@H](CO)N1C[C@H](C)[C@H](CN(C)C(=O)Nc2cccc3ccccc23)Oc2c(NS(=O)(=O)c3ccc(F)cc3)cccc2C1=O | active
